Assay results taken from PubChem BioAssay (NCATS).
Values without a mark were called inactive. Inconclusive results are not listed. The source made the active and inactive calls. Unless noted, calls come from the whole dose curve; as a rule, active = well fitted curve in either direction with a large enough effect (not every such curve was filed as active); inconclusive = small, poorly fitted or top-dose-only effect, or another doubt; inactive = flat fitted curve, though single readings scatter.

What was measured:
[1] = target: Lysosomal acid glucosylceramidase (Homo sapiens) (UniProt P04062); assay: Glucocerebrosidase-p2 (AID 348; in the data active = potency below about 10 µM; note: potency is the fitted concentration of half-maximal effect); settings: purified GBA, blue fluorogenic substrate, 40 min
In short: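 Normal human glucocerebrosidase (0.2 nM) with blue fluorogenic substrate (80 uM final) in citrate/phosphate pH 5.9 with 10mM sodium taurocholate, 0.01% tween-20; 40 min RT, NaOH/glycine stop; fluorescence Ex 365/Em 440; AC50 from a titration from 0.6 nM upwards.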

[2] = AP1 Signaling Pathway (AID 357); settings: ME-180 AP-1-bla reporter, EGF-induced, beta-lactamase ratio, 5 h; at 7.69 µM (top of the series) unless noted;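 note: ME-180 reporter cells stimulated with EGF at its EC50 level; % is set by controls: 0 for no effect and ±100 for the full control effect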
In short: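 Read-out was the 460nm/530nm emission ratio (excitation 405nm) after CCF4 loading for 2.5 hours at room temperature. Cells carried an AP-1-driven beta-lactamase reporter, were stimulated with EC50 EGF plus compound for 5 hours, and AC50 values came from titrations.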

[3] = NFAT Signaling Pathway (AID 444); settings: Jurkat NFAT-bla M1, carbachol, beta-lactamase ratio, 5 h; at 7.69 µM (top of the series) unless noted;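 note: carbachol stimulus at about its EC50 of 1 µM final; % is set by controls: 0 for no effect and ±100 for the full control effect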
In short: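 Jurkat cells carrying an NFAT-driven β-lactamase reporter and co-transfected muscarinic M1 receptor were treated with compound plus carbachol (1 uM final, an EC50 level) for 5 h at 37 °C. CCF4 loading followed for 1 h at RT; 460/530 nm ratio gave %activity.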

[4] = Stat Signaling Pathway (AID 446); settings: ME-180 SIE beta-lactamase reporter, IL-6 stimulated, 5 h; at 7.69 µM (top of the series) unless noted;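 note: ME-180 cervical cancer cells given 40 pM IL-6 alongside compound; SIE-controlled beta-lactamase reporter measured as 460/530 nm FRET emission ratio; % is set by controls: 0 for no effect and ±100 for the full control effect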
In short: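 Compound effects on IL-6-induced STAT reporter activity were measured in ME-180 cells. After overnight culture, cells were co-treated with 40 pM IL-6 for 5 hrs before beta-lactamase substrate loading at room temperature.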

[5] = target: Glucocorticoid receptor (Homo sapiens) (UniProt P04150); assay: GR-GFP Redistribution (AID 450;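 active = compounds whose dose series gives a full or clear partial fitted curve of increased nuclear translocation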; note: potency is the fitted concentration of half-maximal effect); settings: U2OS GR-GFP nuclear translocation, laser cytometry, 2 h
[6] = target: Glucocorticoid receptor (Homo sapiens) (UniProt P04150); assay: GR-EFC Redistribution (AID 451; calls by dose curve; note: potency is the fitted concentration of half-maximal effect); settings: CHO-K1 GR-EFC translocation, beta-gal luminescence, 2 h
In short: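 CHO-K1 cells stably expressing nuclear-localized β-gal enzyme acceptor and GR fused C-terminally to the enzyme donor fragment; ligand-driven nuclear translocation restores β-gal by complementation. Compounds titrated up to 46 uM final, 2 h at 37 °C; luminescence read.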

[7] = target: Mitogen-activated protein kinase 10 (Mus musculus) (UniProt Q61831); assay: JNK3 AlphaScreen Assay (AID 530); settings: JNK3 lysate, c-Jun phosphorylation; series mostly up to 11.4 µM;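 note: kinase came from lysate of stimulated human HepG2 cells; signal reports phosphorylation of biotinylated GST-cJun 1-79 at Ser73 with 10 µM ATP; % is set by controls: 0 for no effect and ±100 for the full control effect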
In short: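 Biotinylated GST-cJun(1-79) served as substrate for JNK3 in HepG2 lysates stimulated with IL-1beta and TNF-alpha. ATP was 10 uM final, pH 7.6. Ser73 phosphorylation was quantified by AlphaScreen (680 nm excitation).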

[8] = target: 3',5'-cyclic-AMP phosphodiesterase 4B (Homo sapiens) (UniProt Q07343); assay: qHTS Assay for Inhibitors of PDE-IV (AID 607; active = well fitted activation curve with a large enough effect in the main read-out, with a control signal flat, not every such curve was filed as active; note: % of control where 0% means no effect); settings: HEK293 ACTOne CNG channel cells, membrane potential fluorescence; series mostly up to 22.9 µM
In short: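 ACTOne HEK293 cells carry a modified cAMP-gated CNG channel and express endogenous PDE4; plated 1000 cells/well, compounds up to 22.9 uM final. Membrane-potential dye fluorescence (ex 535/em 590) was read; parental cells received 10 uM forskolin + 100 uM RO 20-1724.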

[9] = qHTS Assay for Identification of Small Molecule Agonists for Hypoxia Response Element Signaling Pathway (AID 914; active = well fitted activation curve with a large enough effect in the signal ratio, with a control signal flat, not every such curve was filed as active; the % refers to the signal ratio; note: % of control where 0% means no effect); settings: ME-180 (cervical carcinoma) HRE-bla reporter, beta-lactamase ratio, CoCl2, 17 h; activation: stronger effect = higher value
In short: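 HRE-bla ME-180 cells, overnight plating in Opti-MEM with 0.5% dialyzed FBS; cpd titration + EC50 CoCl2, 17 h, 37 degrees Celsius; CCF4 2.5 h RT; 460/530 nm ratio; AC50.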

[10] = target: Cytochrome P450 2C19 (Homo sapiens) (UniProt P33261); assay: qHTS Assay for Inhibitors and Substrates of Cytochrome P450 2C19 (AID 899; active = well fitted inhibition curve with a large enough effect; note: nearly all actives have a fitted effect of over 60% in size; note: potency is the fitted concentration of half-maximal effect); settings: recombinant CYP2C19, luciferin-H EGE luminescence; series mostly up to 11.4 µM
In short: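 Human CYP2C19 (5nM) with Luciferin-H EGE at 10uM (its KM) in 50mM KPO4 was preincubated with compound for 10 min at 37C. NADPH regeneration started a 60 min 37C reaction. Luciferin was read by luminescence, normalized to 57uM ketoconazole.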

Cytochrome P450 2C19 (Homo sapiens), sequence (P33261 whole entry, looked up): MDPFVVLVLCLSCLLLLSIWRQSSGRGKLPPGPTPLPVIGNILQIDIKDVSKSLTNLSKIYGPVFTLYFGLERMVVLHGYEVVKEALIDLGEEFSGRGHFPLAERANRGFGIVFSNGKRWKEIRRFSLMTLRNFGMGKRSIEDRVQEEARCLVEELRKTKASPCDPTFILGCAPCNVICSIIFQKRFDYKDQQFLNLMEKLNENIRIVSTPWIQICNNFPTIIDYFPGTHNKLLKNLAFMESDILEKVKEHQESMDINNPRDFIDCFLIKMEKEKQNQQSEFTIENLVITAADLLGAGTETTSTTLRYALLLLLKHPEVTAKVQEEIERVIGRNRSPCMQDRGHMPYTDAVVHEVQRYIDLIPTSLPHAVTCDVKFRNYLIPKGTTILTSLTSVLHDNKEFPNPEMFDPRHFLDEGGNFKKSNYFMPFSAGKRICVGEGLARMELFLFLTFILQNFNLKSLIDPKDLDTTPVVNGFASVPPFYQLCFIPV
Glucocorticoid receptor (Homo sapiens), sequence (P04150 whole entry, looked up, the tested form may be a part): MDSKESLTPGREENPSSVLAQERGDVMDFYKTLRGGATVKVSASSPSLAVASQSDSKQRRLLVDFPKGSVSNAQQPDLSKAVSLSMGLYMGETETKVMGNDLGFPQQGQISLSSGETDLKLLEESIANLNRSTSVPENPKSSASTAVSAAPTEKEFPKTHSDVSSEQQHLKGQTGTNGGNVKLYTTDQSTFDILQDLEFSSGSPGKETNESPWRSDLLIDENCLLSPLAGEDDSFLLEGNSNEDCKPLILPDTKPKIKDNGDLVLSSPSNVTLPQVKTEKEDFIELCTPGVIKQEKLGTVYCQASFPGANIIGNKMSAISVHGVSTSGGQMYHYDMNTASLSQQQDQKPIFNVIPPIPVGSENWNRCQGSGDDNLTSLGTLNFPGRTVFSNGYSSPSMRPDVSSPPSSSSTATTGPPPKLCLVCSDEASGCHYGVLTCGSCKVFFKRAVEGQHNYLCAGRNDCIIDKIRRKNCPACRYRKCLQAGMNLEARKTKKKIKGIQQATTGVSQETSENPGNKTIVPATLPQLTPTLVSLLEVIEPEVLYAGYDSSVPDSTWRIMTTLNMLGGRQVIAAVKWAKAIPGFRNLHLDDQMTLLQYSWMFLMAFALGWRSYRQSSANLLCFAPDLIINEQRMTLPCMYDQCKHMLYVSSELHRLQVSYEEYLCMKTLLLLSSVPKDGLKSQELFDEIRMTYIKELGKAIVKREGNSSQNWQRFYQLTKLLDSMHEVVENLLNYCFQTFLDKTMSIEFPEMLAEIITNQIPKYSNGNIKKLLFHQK
3',5'-cyclic-AMP phosphodiesterase 4B (Homo sapiens), sequence (Q07343 whole entry, looked up): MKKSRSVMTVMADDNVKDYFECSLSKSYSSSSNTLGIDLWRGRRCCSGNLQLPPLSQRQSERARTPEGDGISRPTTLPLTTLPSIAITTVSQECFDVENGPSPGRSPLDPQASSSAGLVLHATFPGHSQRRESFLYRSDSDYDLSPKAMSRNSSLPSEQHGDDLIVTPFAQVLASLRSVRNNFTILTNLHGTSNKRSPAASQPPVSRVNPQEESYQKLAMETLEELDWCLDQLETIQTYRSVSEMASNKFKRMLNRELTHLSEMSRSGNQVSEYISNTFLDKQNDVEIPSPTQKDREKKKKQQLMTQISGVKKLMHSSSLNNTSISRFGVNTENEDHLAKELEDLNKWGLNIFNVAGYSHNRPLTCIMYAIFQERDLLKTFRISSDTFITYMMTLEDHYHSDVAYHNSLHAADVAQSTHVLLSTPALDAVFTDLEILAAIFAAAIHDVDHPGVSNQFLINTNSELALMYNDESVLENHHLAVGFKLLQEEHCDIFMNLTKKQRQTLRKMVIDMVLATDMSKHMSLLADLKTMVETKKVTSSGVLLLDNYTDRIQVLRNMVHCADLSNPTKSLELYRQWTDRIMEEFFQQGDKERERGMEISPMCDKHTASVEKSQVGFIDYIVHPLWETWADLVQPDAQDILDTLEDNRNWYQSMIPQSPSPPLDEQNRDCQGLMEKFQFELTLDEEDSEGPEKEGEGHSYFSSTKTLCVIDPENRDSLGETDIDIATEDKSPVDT
Lysosomal acid glucosylceramidase (Homo sapiens), sequence (P04062 whole entry, looked up): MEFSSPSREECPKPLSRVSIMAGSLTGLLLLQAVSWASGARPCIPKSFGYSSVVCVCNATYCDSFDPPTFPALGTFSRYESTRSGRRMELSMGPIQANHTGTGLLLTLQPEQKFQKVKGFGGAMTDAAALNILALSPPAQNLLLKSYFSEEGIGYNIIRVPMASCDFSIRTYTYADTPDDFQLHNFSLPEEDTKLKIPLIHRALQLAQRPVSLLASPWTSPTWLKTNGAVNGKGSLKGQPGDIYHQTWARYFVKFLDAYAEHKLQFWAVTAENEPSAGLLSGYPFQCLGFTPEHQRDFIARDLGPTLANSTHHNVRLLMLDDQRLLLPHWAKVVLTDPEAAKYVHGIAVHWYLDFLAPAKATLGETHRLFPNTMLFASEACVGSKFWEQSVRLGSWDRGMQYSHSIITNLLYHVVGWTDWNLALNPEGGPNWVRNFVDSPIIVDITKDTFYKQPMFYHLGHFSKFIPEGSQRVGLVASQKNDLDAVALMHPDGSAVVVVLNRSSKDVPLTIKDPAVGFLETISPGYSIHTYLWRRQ

Compound | Potency [1] [µM] | activity change, negative = inhibition [2] [%] | activity change, negative = inhibition [3] [%] | activity, negative = inhibition [4] [%] | Potency [5] [µM] | Potency [6] | Potency [7] | Potency [8] | activation [9] [%] | Potency [10]
NC(=O)CS(=O)C[C@H](N)C(=O)O (stereo not given in full) | > 11.4 | 23.6 | 11 | 5.38 | > 46 | > 9.22 µM | inactive | inactive | 18.8 | 
O=C(O)c1ccc2c(c1C(=O)O)C(=O)OC2(c1ccc(O)cc1)c1ccc(O)cc1 | > 11.4 | 2.33 | 0.0722 | 1.84 | > 46 | > 9.22 µM | inactive | inactive | 9.96 | 
NS(=O)(=O)c1nc(S(=O)(=O)O)c2[nH]cnc2n1 | > 11.4 | 7.59 | 2.24 | 2.49 | > 46 | > 9.22 µM | inactive | inactive |  | inactive
CC[C@@H]1CC(=O)N(SC[C@H](N)C(=O)O)C1=O | > 11.4 | 1.56 | 12.4 | 1.84 | > 46 | > 9.22 µM | inactive | inactive |  | inactive
O=C1Nc2ccccc2[C@]1(O)Cc1ccccn1 | > 11.4 | 1.94 | 2.79 | 12.1 | > 46 | 0.26 µM (active) | inactive | inactive | -8.99 | 
O=C(O)CCCc1ccc2ccccc2c1 | > 11.4 | -3.28 | -9.96 | 3.96 | > 46 | > 9.22 µM | inactive | inactive | -6.23 | 
CC1(C)[C@@H]2CC[C@@]1(CS(=O)(=O)Nc1ccccc1)C(=O)C2 | > 11.4 | -11.4 | 4.16 | -7 | > 46 | > 9.22 µM | inactive | inactive |  | 2 µM (active)
O=C(C[C@@H](C(=O)O)N1CCOCC1)c1ccccc1 | > 11.4 | 8.49 | -28.5 | -2.89 | > 46 | > 9.22 µM | inactive | inactive | 16 | 
N#C/C(=C(\O)C(=O)O)c1ccc(-c2cccc3ccccc23)cc1 | > 11.4 | -3.67 | 4.07 | 3.75 | > 46 | > 9.22 µM | inactive | inactive |  | inactive
NS(=O)(=O)c1ccc(NC(=O)Nc2ccccc2F)cc1 | > 11.4 | -3.3 | 20.2 | 2.14 | > 46 | > 9.22 µM | inactive | inactive | 3.83 | 
c1ccc(-c2cc(-c3cc(-c4ccccn4)[nH]n3)n[nH]2)nc1 | > 11.4 | 4.94 | 1.51 | -2.75 | > 46 | > 9.22 µM | inactive | inactive | 3.17 | 
Cn1c(=O)c2[nH]c(CCNC(=O)c3ccccc3)nc2n(C)c1=O | > 11.4 | 5.92 | 10.4 | 3.06 | > 46 | > 9.22 µM | inactive | inactive | 8.28 | 
O=C(O)CC[C@@H](C(=O)O)N1C(=O)[C@@H]2[C@@H]3CC[C@H](C3)[C@@H]2C1=O | > 11.4 | 11.4 | 3.45 | -17 | > 46 | > 9.22 µM | inactive | inactive |  | inactive
C[C@@]12CC(=O)[C@@H]3[C@@H](CCC4=CC(=O)CC[C@]43C)[C@@H]1CC=C2CC(=O)O | > 11.4 | -4.3 | 23.5 | 2.31 | > 46 | > 9.22 µM | inactive | inactive | -1.62 | 
NC[C@H]1O[C@@H](n2cnc3c(=O)[nH]c(N)nc32)[C@@H](O)[C@@H]1O | > 11.4 | -6.27 | 5.35 | 3.9 | > 46 | > 9.22 µM | inactive | inactive | 4.86 | 
